± gives the standard deviation of the averaged measurements. Whole data set: some 25,000 sequences, median “ln(normalized median fluorescence intensity)” near 10, cut for the highest 2% near 12. The list comes from a sample in which the highest values are over-represented; it also holds similar and randomly drawn sequences.
tested on: PfAP2-G AP2 domain (GST-tagged); experiment: gcPBM binding intensity (ln(normalized median fluorescence intensity)); higher = stronger DNA binding
In short: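 Binding intensity is defined as the maximum Masliner-normalised natural-log median intensity across replicate spots for either probe orientation. It was measured on an Agilent 4 × 180k array of primer-extended double-stranded 36-bp intergenic genomic probes and negative controls, to which GST-tagged P. falciparum DNA-binding domains made in E. coli were applied for 1 h in 1× PBS with 1% milk, 0.2 mg/ml BSA, 0.5% salmon testes DNA and 0.03% Triton X-100. Detection was by Alexa488 anti-GST antibody and scanning at 488 nm.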

Sequence | gcPBM binding intensity (ln)
TACACATACAGACATACACACATACACATATACACA [CACACA_site6918] | 10.2 ± 0.23
AATATATACATATATGTACACACATTACAGATGTAC [CACACA_site8227] | 11.5 ± 0.73
TACAAAAAATTATGGAGTACATATATAATATACAAT [XGTACX_site1004] | 11.5 ± 0.88
TTTATTTTTCCATATGCACACACACCGTATATATAA [CACACA_site8293] | 10.3 ± 0.16
AAATGTTAATAAAGGTGTACACAAAATAAAAAAAAT [XGTACX_site463] | 11.7 ± 0.71
GAACGTATCATGTGTACACACAAATTGTTTTTTTTT [CACACA_site2020] | 11.7 ± 0.91
TTAAAAATGTGTGTGCGTACATAATATTTCGAAAAA [XGTACX_site8197] | 11.6 ± 1
AATAATAACTGTAGGTGTACGTAAAAAAAAAATTAT [XGTACX_site3133] | 11.7 ± 0.96
TCATTTATTTTTCTTTGTACACAAAAGTTTTTATGT [XGTACX_site690] | 11.4 ± 0.9
ATTATATAATTTAATCGTACACAAATATTTGTTAGT [XGTACX_site5913] | 11.3 ± 0.8
GATTTTAATGGGTGTACACATTTATTTATATAAAGT [CACACA_site5317] | 11.7 ± 0.93
TATATTAACAAAATGGTGCAATAATTTCTATATTAT [GTGCAC_site9857] | 10.1 ± 0.22
TTTCTTGGGAGACATGCATGTACCAGAACAAAATAA [TGCATGCA_site272] | 10.9 ± 0.64
GATTTATACAAATATGTACACACTAATTATATATTA [CACACA_site8045] | 11.5 ± 0.87
TACATATAAAAGTACACACACACACCCATATATATA [CACACA_site941] | 11.6 ± 1.1
TTAAAAAAAAAAAGGTGTACTATAATTTAATATCAC [XGTACX_site6316] | 11.6 ± 1.1
GGTTCATTAAAGTGTACACATAAATACCGTAACATT [CACACA_site6002] | 11.9 ± 1
AATGTGCCCACGCGTACACACAAAAAAAGAAAAAAA [CACACA_site2003] | 11.7 ± 1.1
TAATACATACACACATGTACATACAGAAATAAATAA [XGTACX_site3245] | 11.2 ± 0.81
AAAAATTTATTTAAAAGTACATAAAATAAAGGTGGA [XGTACX_site7591] | 11.4 ± 0.69
TCTTGTTTATCAACAGCACACACAACAACAACAACA [CACACA_site8046] | 10.1 ± 0.23
ATAACCACATAAAATATAATTATATATATATATATA [CACACA_negctrl_site603] | 9.87 ± 0.26
TATATATATATGTGTAGTACAACAAATATGAAAAAT [XGTACX_site4059] | 11.7 ± 0.86
TATATAAACCCACCTACACACACAACGTAAATGCAT [CACACA_site8702] | 10.2 ± 0.14

— the supplement of paper PMC11417369
